Hit rate of the full screen: of about 69,000 compounds, about 8,600 (12%) showed an effect of 50% or more. The full list was thinned out, with strong results kept by preference.

This test deals with Plasmodium berghei. The experiment in a line: Screen against P. berghei liver stage (PbLuc), transformed with Luciferase, at 10uM. The test is classed as functional, HepG2. The conditions noted are these: tested at 10 uM.
Regarding `CCn1cc(C(=O)Nc2ccccc2C(=O)OC)cn1`, the INHIBITION stood at 21.5%. With `Cc1cc(C)n(C2CN(CCc3ccccn3)C2)n1`, the INHIBITION is given as 28.2%.

`O=C(NC[C@H]1OC[C@@H](NC2CCC2)[C@@H]1O)Nc1ccccc1`: the INHIBITION came to 41.9%. Turning to `CN(C)c1ccc(C(=O)NCC2(O)CCOCC2)cc1`, the INHIBITION is recorded as -3.95%. Turning to `Cc1cccc(C(C)(C)NC(=O)CS(=O)(=O)CC(C)C)c1`, the INHIBITION was found to be 64.5%. In the case of `COc1cccc(CN2C[C@@H]3COC[C@]3(COCc3ccncc3)C2)c1`, the INHIBITION is on record as 28.4%. In the case of `COc1cc(C)ccc1OCC(=O)NS(=O)(=O)c1cccnc1` it was -16%. Regarding `CC(C)=CCN1CC2(CCN(Cc3ncc[nH]3)CC2)CC1=O`, the INHIBITION was 4.82%. In the case of `CC[C@@]1(O)CCN(Cc2cc(C3CCCCC3)no2)C[C@H]1O` it was 56.6%; in that of `Cc1cc(CNCC2CCCN(C(=O)OC(C)(C)C)C2)no1` (configuration not stated), 39%; in that of `CC(=O)NCCCn1ncc2c(C)cccc21`, 35.8%. The result for `CCCNC(=O)C1CCCN(Cc2csc(C(C)(C)C)n2)C1` (configuration not stated) reads -62.8%; that for `c1csc(C(CNCc2cccc3c2OCO3)N2CCOCC2)c1` (configuration not stated), 61.9%; that for `Cc1nn(C)c(C)c1CN(C)C(=O)c1cc(C(F)(F)F)n(C)n1`, 42.45%. In the case of `CC(Oc1cc(Cl)cc(Cl)c1)C(=O)NCCC(=O)N(C)C` (configuration not stated) it was 30.7%; in that of `CSc1nsc(NC(=O)N(C)Cc2ccc3c(c2)OCO3)n1`, -29.6%; in that of `COCC(=O)N1CCCC2(CCN(Cc3cccc(C)n3)C2=O)C1` (configuration not stated), 43.9%. Consider `CN(C)S(=O)(=O)N1CCC[C@]2(C[C@@H](Oc3ncccc3F)CO2)C1`, for which the INHIBITION is reported as 20.6%. In the case of `COCC1CC2(CCN(c3cccc(C)n3)CC2)CN1c1ncccn1` (configuration not stated), the INHIBITION is recorded as 46.6%. The result for `CC1CN(CC(=O)NC2CCCC2)CCN1c1ccc2nncn2n1` (configuration not stated) reads 50.4%; that for `COc1ccnc(NC(Cc2ccccc2)C(=O)N(C)C)n1` (configuration not stated), 8.7%; that for `CCC(=O)Nc1ccc2c(c1)CN(C(=O)c1ccco1)CC2`, -46.6%. The result for `c1coc(CN2CCn3c(COCC4CC4)nnc3C2)c1` reads 18.5%; that for `Cc1ccc2c(n1)N(CC1CC1)CCN(Cc1cnn(C)c1)C2`, 55.4%; that for `Cc1cc(CN2CCN(Cc3ccccc3F)CC2)no1`, -4.35%. The result for `O=C(c1cscn1)N1CCC2(CC1)CN(c1ccccn1)CCO2` reads 34.6%; that for `O=S1(=O)NC2(CCCN(CCc3ccccc3)C2)COc2ccccc21` (configuration not stated), 24.2%; that for `CC(=O)N1[C@H](CN(C)C)C[C@@H]2CN(C(=O)c3cncc(C)c3)CC[C@@H]21`, 23.5%.

For `CN(CC(=O)NCC1CCCCC1)S(=O)(=O)c1cccnc1`, the INHIBITION worked out at -7.93%. Regarding `CCc1cc2c(N3CCCC(c4ccn[nH]4)C3)ncnc2s1` (configuration not stated), the INHIBITION was determined as -1.76%. The result for `Cn1cc(C(=O)N[C@@H]2CN(CC3CCOCC3)[C@@H]3CCCO[C@@H]32)cn1` reads -14.4%; that for `O=C(NCC(F)(F)F)c1ccc(-n2cccn2)nn1`, -27.8%; that for `CN(C)CCN1CCN(C)c2nc(-c3ccccc3)ncc2C1=O`, 59%. The result for `c1cnc2nc(N3CCCC3c3nnc4n3CCCCC4)ccc2n1` (configuration not stated) reads 58.7%; that for `CC(C)(C)OC(=O)Cn1nc(C2CC2)cc(C(F)(F)F)c1=O`, 32%. In the case of `CN1CC(C)(C)CN(C(=O)CCc2ccccc2)CC1=O` it was 24.5%; in that of `Fc1ccc(CN2CC[C@H]3O[C@@H](COCc4cccnc4)CC[C@H]32)cc1`, 39.2%. Turning to `CS(=O)(=O)N1C[C@H](C(=O)Nc2cnccn2)C[C@H]2OCC[C@H]21`, the INHIBITION was 61.5%.

Regarding `O=C(CC1CC1)N1CCC2(CC1)CN(c1ncc(F)cn1)CCO2`, the INHIBITION worked out at 35.7%. In the case of `CCc1ccc(S(=O)(=O)NCCOc2ccc3nnc(C)n3n2)s1` it was 31%. The result for `Cc1nc2ccc(C(=O)N3CCC(COc4ccccn4)CC3)cc2[nH]1` reads -6.73%; that for `O=C(COc1ccc(F)cc1F)N1CCOCC(O)(CN2CCCC2)C1` (configuration not stated), 11.8%. In the case of `CCOCC1c2c(cnn2CC2CC2)CCN1C(=O)c1ccncn1` (configuration not stated), the INHIBITION was 6.72%.

Regarding `Cc1cc(C(=O)Nc2cccn(Cc3ccccc3)c2=O)no1`, the INHIBITION was -85.8%. On to `N#Cc1ccc(CN(CCF)Cc2cccc(F)c2)cc1`, for which the INHIBITION is given as 37.9%. The result for `Cc1ccc(C(=O)NCCCN2CCOCC2)c(Cl)c1` reads -56.5%; that for `Cc1ccccc1N1CCN(c2ccncn2)C(C)C1` (configuration not stated), 63.2%. The result for `CN(Cc1n[nH]c2c1CCCCC2)C(=O)c1cc(-c2cccn2C)n[nH]1` reads -89.3%; that for `Cn1c(=O)n(C)c2cc(NS(=O)(=O)Cc3ccccc3)ccc21`, 2.03%.

Turning to `CC(C)c1nc(CN2CCN(C(C)c3nc(C4CC4)no3)CC2)no1` (configuration not stated), the INHIBITION amounted to 13.5%. With `COCCN(CCOC)S(=O)(=O)N(C)Cc1ccncc1`, the INHIBITION was 56%. In the case of `CCn1cc(S(=O)(=O)N2CCCC3(CC=CNC3=O)C2)cn1` (configuration not stated) it was 28.5%. For the molecule `Cc1cc(Nc2cnccn2)cc(C2CCCNC2)n1` (configuration not stated), the INHIBITION is on record as 19.5%. The result for `CCN(CC)Cc1cc(C(=O)N2CC(C)(C)[C@@](C)(O)C2)c(C)o1` reads 35.7%; that for `Cc1nnc(NCC2(c3ccccc3)CC2)c(C#N)c1C`, 9.48%; that for `OCc1cc2ccccc2nc1N1CCCC1`, 16.8%. Turning to `CC(CNC(=O)c1ccc(=O)[nH]n1)N1CCc2ccccc21` (configuration not stated), the INHIBITION turned out to be 53%. In the case of `CC(=O)N(C)c1nc(CN2CCCC2c2cnn(C)c2)cs1` (configuration not stated) it was 50.3%. Consider `O=S(=O)(c1ccc2c(c1)OCCO2)N1CCc2ccccc2C1`, for which the INHIBITION turned out to be 57.6%.

For `CCN1CCN(CC(O)c2ccc(OC(F)(F)F)cc2)CC1` (configuration not stated), the INHIBITION is listed as 56.1%. The result for `O=C(c1ccc(-c2cnco2)cc1)N1CCC(Nc2cccnn2)CC1` reads -46.2%; that for `CC(C)(C)C(=O)N1C[C@H](c2ccsc2)[C@H]2CN(C3CCCCC3)CC[C@H]21`, 50.8%. For `Cc1nnc([C@]23COC[C@H]2CN(Cc2nccs2)C3)o1`, the INHIBITION is 9.79%.

For `COc1ccc(C(=O)N2CCCC3(CCCC(=O)N3C)C2)cc1` (configuration not stated), the INHIBITION came to 24.8%.

Regarding `Cc1cccc(OCCNC(=O)CN2CCN(C)CC2C)c1` (configuration not stated), the INHIBITION is on record as -43.415%. In the case of `c1coc(CN2CCc3ncnc(C4CCOC4)c3CC2)c1` (configuration not stated) it was 79.6%; in that of `COCC1COCCC12CCN(C(=O)CC1Cc3ccccc3C1)CC2` (configuration not stated), 23.6%; in that of `CCc1nc(C2CCCN2CC(=O)NCCOc2ccccc2)no1` (configuration not stated), -2.95%. In the case of `Cc1nc(C2CCN2c2ncccn2)cc(N(C)C)n1` (configuration not stated) it was 10.9%. In the case of `O=C(c1cscn1)N1CCCC(n2cncn2)C1` (configuration not stated) it was -17.4%; in that of `CC(C)N(C)S(=O)(=O)c1ccc2c(c1)CCN(C(=O)c1ccccn1)C2`, -12.1%.

Regarding `Cc1cnc(CC2COCCN(C(=O)CN3CCCCC3)C2)cn1` (configuration not stated), the INHIBITION is 30.4%.

Consider `O=C(NCc1cccs1)[C@@H]1CC[C@@H]2[C@@H](CCN2CC2CCC2)O1`, for which the INHIBITION was found to be 30.3%. In the case of `CCS(=O)(=O)N1Cc2nnn(C)c2C(COCCN(C)C)C1` (configuration not stated) it was 48.2%; in that of `Cc1nc(CN(C)S(=O)(=O)c2ccccc2C(F)(F)F)no1`, 11.3%; in that of `O=C(O)CNc1cc(-c2cc(C(=O)NC3CC3)ccn2)c2cc[nH]c2n1`, -21.1%. In the case of `CCc1cc(N(C)Cc2ncc[nH]2)nc(N2CCOCC2)n1` it was 25.8%; in that of `CNc1cncc(C2CCCN2C(=O)Cn2c(=O)oc3ccccc32)n1` (configuration not stated), 23.4%; in that of `CCN1CC(C(=O)NCc2cccnc2-n2cccn2)CC1=O` (configuration not stated), -10.1%. In the case of `O=C([C@@H]1CCS(=O)(=O)[C@@H]2CN(c3ncccn3)C[C@@H]21)N1CCOCC1` it was 23.1%. `CC(O)CNCc1ccc(OCc2ccc3c(c2)OCCO3)cc1` (configuration not stated): the INHIBITION stood at 72.6%. In the case of `Cc1nccn1-c1ccc(CN2CC3C[C@@H](O)CN3C[C@@H]2C)cc1` (some centres not stated) it was -44.8%; in that of `O=C(c1ccc(=O)[nH]n1)N(CCO)Cc1cc(Br)ccc1F`, 23.1%. The result for `CCN1CC(C(=O)N2CCc3cc(C(N)=O)n(C)c3C2)CCC1=O` (configuration not stated) reads 54.5%. On to `CCc1noc(CNCCn2cc(C)cn2)n1`, for which the INHIBITION is -9.37%. In the case of `CCN(C)c1ncnc2c1CCN(C(=O)Cc1ccccn1)CC2` it was 34.4%; in that of `CCc1[nH]ncc1C(=O)N1CCOC(c2nc(C)n[nH]2)C1` (configuration not stated), 25.6%. Turning to `COCCN1CC[C@@H](OC)[C@@H]1Cc1ccccc1`, the INHIBITION is recorded as -34.7%. Regarding `Cc1n[nH]c(C)c1S(=O)(=O)N1CCC(Oc2ccccc2F)CC1`, the INHIBITION came out at 1.62%.

`c1ccc(CCCN2CCCN(c3ncnc4[nH]ccc34)CC2)cc1`: the INHIBITION stood at 52.7%. In the case of `CS(=O)(=O)Cc1nc(CN2CCOc3ccccc3C2)cs1`, the INHIBITION came out at 7.31%. In the case of `CCOc1ccc(C(C)NC(=O)N2CCC(C(N)=O)CC2)cc1OC` (configuration not stated) it was 47.4%. The result for `NC(=O)C1CCN(C(=O)NCCNc2ccccn2)CC1` reads 21.9%; that for `Cc1ccsc1CN1CC[C@H]2OCC[C@@]2(C(=O)N2CCCO2)C1`, 37.2%; that for `CC(C)(C)c1n[nH]c(C2CN(Cc3nnc(C4CCC4)o3)CCO2)n1` (configuration not stated), -38.2%. As to `Cc1cc(NCC2CCS(=O)(=O)C2)n2nc(C)cc2n1` (configuration not stated), the INHIBITION is 47%. The result for `CNc1nc(C(=O)N2CCC3(CCCN(CC4CC4)C3=O)C2)cs1` (configuration not stated) reads 21.2%; that for `Cc1nc(CN2CCCn3c(nc(Cn4ccnc4)cc3=O)C2)cs1`, -16.6%; that for `CCC(NC(=O)NCc1cccc(N(C)C)n1)c1cccs1` (configuration not stated), -6.46%. In the case of `COCc1cc(N(C)Cc2ncnn2C)nc(C(C)(C)C)n1` it was 50.8%; in that of `CCc1cnc(CN(C)C2CCN(CC3CCC3)C2)o1` (configuration not stated), -0.532%. The result for `CC(C)CN1C(=O)C2(CCN(Cc3ccoc3)C2)c2ccccc21` (configuration not stated) reads 23.3%. With `Cc1cccc(N2CC[C@@H]3CN(Cc4csc(C)n4)CCO[C@@H]3C2)n1`, the INHIBITION was 66.5%. Regarding `CCn1nc2c(cc1=O)CN(CC(=O)N(C)c1nccs1)CC2`, the INHIBITION is given as 50.7%.

For `Cc1cnccc1-c1cnn(CCNC(=O)C(C)(C)C)c1C1CC1`, the INHIBITION is listed as 39.7%.

With `O=C(N[C@@H]1CN(Cc2cccc3[nH]ccc23)C[C@H]1O)c1cscn1`, the INHIBITION is reported as -10.8%. The result for `CC(C)(C)CN1CCC(c2nnc(Cn3ccnc3)n2C2CC2)CC1` reads 38%.

The record behind these values is ChEMBL document CHEMBL4513216, “Probing the Open Global Health Chemical Diversity Library for Multistage-Active Starting Points for Next-Generation Antimalarials” (ACS Infect Dis, 2020).
